Measurements as given in ChEMBL document CHEMBL3988442, “University of Dundee, Small-Polar-MMV Screening Library” (2021).
About 950 (1.4%) of roughly 69,000 compounds showed an effect of 50% or more. Only a selection was taken, and strong results are over-represented in it overall.

tested on: Mycobacterium tuberculosis; assay: Cornell M. t heat shock assay; format: functional, organism-based; parameters: dose or concentration left out as unconfirmed; note: in the data most compounds retested in dose-response had high values

Compound | Percent Effect
CCC(CN1CCCCC1)NC(=O)C1(c2ccc(F)cc2)CC1.O=C(O)CC(O)(CC(=O)O)C(=O)O (configuration not stated) | -8.056%
CN1CCC/C1=N\S(=O)(=O)c1ccc(NC(=O)c2ccc(Cl)cc2)cc1 | -4.489%
Cc1ccc(S(=O)(=O)N2CCN(CCCn3ccnc3)CC2)cc1 | 15.57%
Cn1cc(-c2nc(CNCCn3cccn3)cs2)cn1 | -4.068%
CC(C)NC(=O)[C@H]1C[C@H]2OCC[C@H]2N(Cc2ccc3ccccc3n2)C1.O=C(O)C(F)(F)F.O=C(O)C(F)(F)F | -9.211%
CN(C)[C@@H]1CCN(C(=O)Cc2cccs2)[C@H]1Cc1cnn(C)c1.O=C(O)C(F)(F)F | 5.582%
Cl.O=C(C1CCC1)N1C[C@@H](c2ccsc2)[C@@H]2CN(C3CCCC3)CC[C@@H]21 | -4.778%
CC(Cn1ccnc1)NCc1cc(Br)c2c(c1)OCO2.Cl (configuration not stated) | -15.88%
Cl.c1cc(CNCc2cccc3c2OCCCO3)cc(Cn2cncn2)c1 | -3.738%
COc1cccc(-c2nc(CNCCc3cccnc3)cs2)c1 | -0.6336%
c1cncc(COc2ccccc2CNC2CCc3ncnn3C2)c1 (configuration not stated) | 103.3%
O=C(O)C(F)(F)F.c1ccc(CN2CCc3ncnc(C4CC4)c3CC2)cc1 | -16.81%
COc1cc(NCC(c2ccccn2)N(C)C)ncn1 (configuration not stated) | 7.48%
Cc1nc(CNCC2CCCN2c2cccnn2)oc1C (configuration not stated) | -4.447%
Cn1nccc1NC(=O)CN1CCc2sccc2C1 | -34.76%
CCn1c(NCc2ccccc2)nc2c(C)nn(C)c2c1=O | 12.91%
c1ccc2c(c1)OCCCC2NCc1nnc2n1CCCCC2 (configuration not stated) | 7.956%
Cc1cc(NCc2cc(C)oc2C(F)(F)F)n2nc(C)cc2n1 | 56.47%
C[C@@H]1CN(Cc2c[nH]c(CC3CCCC3)n2)CC[C@]1(C)O | -1.066%
COc1cc(N2C[C@@H]3COC[C@]3(COCc3cccc(C)n3)C2)ncn1.O=C(O)C(F)(F)F.O=C(O)C(F)(F)F | 1.772%
Cl.NCCc1cc(N2CCOCC2)nc(NC2CC2)n1 | -1.001%

Compound | Percent Effect
CCC(=O)N1CCN(C(=O)CCn2cccn2)CC1 | 10.75%
Cc1cc(N(C)C)nc(C2CCCNC2)n1.Cl (configuration not stated) | -4.07%
Cc1ncc(CNCC(C)O)c2cc(C(=O)c3ccc(Br)cc3)oc12.Cl (configuration not stated) | 10.59%
Cc1ccsc1C(=O)N1CC[C@@H](N(C)C)[C@@H]1Cc1cnn(C)c1.O=C(O)C(F)(F)F | -5.648%
Cc1ccc(Cl)cc1N1CCC(CNC(=O)Cn2cccn2)C1 (configuration not stated) | 6.122%
Cc1nc(C(=O)NCc2ccccn2)cc(C2CCCN2)n1 (configuration not stated) | 45.77%
CN(CCC(O)c1ccccc1)Cc1ccccc1C#N (configuration not stated) | 79.67%
CCCc1cncnc1N1CCC(NCc2cc3ccccc3[nH]2)CC1 | 103.5%
CC[C@H]1CN2CC[C@H]1C[C@@H]2CNC(=O)Nc1cc(OC)cc(OC)c1 | 76.55%
C1CCCN(CC2CCCN(Cc3noc(C4CC4)n3)C2)CC1 (configuration not stated) | 7.551%
Cn1cc(-c2nc(CN3CCc4c(ncn4C4CC4)C3)cs2)cn1 | 19.08%
CC(C)NC(=O)CC1COC2(CCN(Cc3ccsc3)CC2)C1.O=C(O)C(F)(F)F (configuration not stated) | -6.674%
Oc1nc(N2CCOCC2)nc2c1CCN(Cc1cccc(F)c1)CC2 | -9.224%
CCCNC(=O)CCC(=O)N1CCC(c2noc3cc(F)ccc23)CC1 | 9.612%
Fc1ccccc1CC1CCN(Cc2cscn2)CC1 | -8.017%
CN1CCC(CNC(=O)c2ccc(O)nc2)c2ccccc21 (configuration not stated) | 10.05%
Cc1noc(C)c1CN(C)C(C)c1cccs1 (configuration not stated) | 7.19%
O=C(NCc1csc(Br)c1)c1ccncc1 | 14.96%
Cc1cnn(CCNCc2csc(-c3ccsc3)n2)c1 | 107.8%
CC(C)COC(C)C(=O)NCCNS(C)(=O)=O (configuration not stated) | -20.75%
Cc1ccsc1C1CCCCCN1Cc1cn(C)nc1C (configuration not stated) | 17.22%

Compound | Percent Effect
O=C1CN(C(=O)c2ccc(Cl)cc2)CC(O)CN1Cc1cccs1 (configuration not stated) | 16.61%
CCCc1nnc(C(=O)N(C)Cc2ccc(OC)cc2)o1 | -0.8003%
Cc1noc([C@@H]2CC[C@@H]3[C@@H](CCN3S(=O)(=O)c3cccnc3)O2)n1.O=C(O)C(F)(F)F | 58.53%
CN1CCN(C(=O)c2nnc3ccc(Cl)cc3n2)CC1 | 68.14%
CC(=O)Nc1nccn1Cc1ccccc1Cl | 63.7%
CNC(=O)CN1CC[C@H]2CN(C(=O)c3ccc(C)cc3)C[C@H]2C1.O=C(O)C(F)(F)F | -25.29%
CO[C@@H]1CCN(Cc2c(C)noc2C)[C@@H]2CN(Cc3cccnc3)C[C@@H]21.O=C(O)C(F)(F)F.O=C(O)C(F)(F)F.O=C(O)C(F)(F)F | 14.07%
CCc1nnc2n1CCN(Cc1ncc(-c3ccc(F)cc3)o1)C2 | -9.541%
O=C(CNC(=O)c1ccoc1)NCCOc1ccc2c(c1)CCC2 | 12.38%
CN(C)[C@@H]1CCN(C(=O)Cc2cccs2)[C@H]1Cc1ccncc1.O=C(O)C(F)(F)F.O=C(O)C(F)(F)F | -5.714%
CC(C)c1nc(N2CCC(N3CCSCC3)CC2)c2cnn(C)c2n1 | -6.323%
CCNC(=O)Nc1ccc2c(ccn2CC(=O)N(CC)CC)c1 | 47.91%
Cc1ccc(C(=O)N2CCc3ccc(=O)n(CCN(C)C)c3CC2)o1.O=C(O)C(F)(F)F | -16.57%
Nc1ncccc1CN1C[C@@H]2CC[C@H](C1)N(CC1CC1)C2=O | -11.72%
CN(Cc1ccccc1OC(F)(F)F)C(=O)C1CC1 | 6.346%
COC(=O)CNC(=O)CC1COc2ccc(C(=O)N(C)C)cc2N1C (configuration not stated) | 7.778%
Cc1ccc(N2N=C(C(=O)O)S(=O)(=O)c3cccnc32)cc1 | -6.267%
Fc1cccc(Cl)c1CNCc1ccccn1 | 50.99%
Cn1cc(C(=O)NCc2cn3c(n2)CN(CC2CCOC2)CC3)cn1.O=C(O)C(F)(F)F.O=C(O)C(F)(F)F (configuration not stated) | -28.66%
CC(=O)N1Cc2ccnn2CC(C(=O)NCc2cccnc2)C1.O=C(O)C(F)(F)F (configuration not stated) | 37.04%
